ALOX12 inh – inhibitors of human 12S-lipoxygenase ALOX12 | P18054 | purified 12hLO, xylenol orange hydroperoxide absorbance | Potency, µM (doses to about 108 µM), for the others: top-dose activity change, negative = inhibition, usual class: inhibitors | 580,000 tested, 1.1% active; note: % is set by controls: 0 for no effect and ±100 for the full control effect
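Purified human 12hLO at 150 nM in 25 mM Hepes, 0.01% Triton X-100, pH 7.0, preincubated 15 min at room temperature with compound. Reaction started with 40 uM arachidonic acid, 30 min at room temperature. Hydroperoxide measured by Fe-xylenol orange, 573/405 nm absorbance ratio.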
Sfp PPTase inh – inhibitors of Bacillus subtilis Sfp phosphopantetheinyl transferase; Q9F4F7; Biochemical Sfp PPTase activity, qHTS; Potency, µM, for the others: largest response in the series, negative = inhibition, actives largely listed as inhibitors; 310,000 tested, 3.5% active;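 note: the enzyme is Sfp with the accession as filed and its product quenches rhodamine fluorescence; 0% = enzyme reaction without inhibitor and -100% = no enzyme wells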
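Buffer: 50 mM Hepes-Na pH 7.6, 10 mM MgCl2, 0.01% Nonidet P-40, 0.01% BSA. Enzyme 15 nM, pre-exposed to compound 15 min; substrates then added and fluorescence change tracked over 30 min.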
GRP78 ERSR act – ER stress response induction in glioma; U87-MG GRP78 promoter luciferase reporter, 16 h; 420,000 tested, 0.02% active; AID 602332; Potency, µM, for the others: at the top dose activation, actives largely listed as activators; note: series mostly up to about 76 µM; % of control where 0% means no effect; nearly all actives have a fitted effect of over 35% in size
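ERSR induction read as luciferase luminescence (Bright-Glo, 10 min at room temperature) in stably transfected human U87-MG glioma cells exposed to compounds for 16 h, using GRP78 as sensor.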
VDR inhibitor – inhibitors of human vitamin D receptor. P11473. 400,000 tested, 0.93% active. VDR-SRC2-3 peptide fluorescence polarization, 2 h. Potency, µM, for the others: max response, negative = inhibition, actives largely listed as inhibitors. AID 504847; note: % is set by controls: 0 for no effect and ±100 for the full control effect
Target sequence (P11473 whole entry, looked up): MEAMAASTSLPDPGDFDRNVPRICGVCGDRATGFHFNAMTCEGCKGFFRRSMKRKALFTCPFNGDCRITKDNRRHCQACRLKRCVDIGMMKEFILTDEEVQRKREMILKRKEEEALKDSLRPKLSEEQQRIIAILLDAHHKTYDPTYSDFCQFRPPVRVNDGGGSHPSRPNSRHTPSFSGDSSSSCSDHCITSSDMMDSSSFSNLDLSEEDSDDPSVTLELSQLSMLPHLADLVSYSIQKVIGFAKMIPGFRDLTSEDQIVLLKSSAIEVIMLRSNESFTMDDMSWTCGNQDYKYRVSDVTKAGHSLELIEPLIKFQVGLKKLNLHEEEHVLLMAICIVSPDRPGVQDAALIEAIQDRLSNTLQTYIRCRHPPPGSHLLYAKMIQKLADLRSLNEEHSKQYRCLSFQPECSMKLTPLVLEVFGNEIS
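Compounds are added to VDR with labelled SRC2-3 coactivator peptide and held 2 h at room temperature. Inhibition of the VDR–peptide interaction is then read as a change in fluorescence polarization.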
G9a inh – inhibitors of human histone lysine methyltransferase G9a | Potency, µM (top dose mostly 102 µM), for the others: at the highest dose activity, negative = inhibition, hits mostly inhibitors | 350,000 tested, 8.8% active | AID 504332 | Q96KQ7 | G9a H3K9 monomethylation, AlphaScreen, 2 h; note: % is set by controls: 0 for no effect and ±100 for the full control effect; nearly all actives have a fitted effect of over 75% in size
Target sequence (Q96KQ7 913-1193 limits assumed): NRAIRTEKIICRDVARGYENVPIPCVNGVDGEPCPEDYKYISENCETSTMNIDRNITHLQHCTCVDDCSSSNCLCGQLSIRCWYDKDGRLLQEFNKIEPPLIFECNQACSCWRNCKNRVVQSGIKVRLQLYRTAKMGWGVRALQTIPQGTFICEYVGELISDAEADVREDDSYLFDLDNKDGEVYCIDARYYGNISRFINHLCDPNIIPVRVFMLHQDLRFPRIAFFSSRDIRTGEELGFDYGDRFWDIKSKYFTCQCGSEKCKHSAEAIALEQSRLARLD
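Enzyme 20 nM + cpd, 15 min RT; add b-H3K9 pep 500 nM / SAM 20 uM; 2 h RT; anti-H3K9me1 Ab 0.5 ug/mL + SA donor / anti-rabbit acceptor beads 20 ug/mL each, 10 min; AlphaScreen read.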
An asterisk follows results filed as active; ? = inconclusive; . = no result shown; [ ] = dose if it differs, or a comment. This is one part of a sample in which hits are shown more often than they occur. Calls come from the whole dose curve; as a rule, active = well fitted curve in the direction sought with a large enough effect; inconclusive = small, poorly fitted or top-dose-only effect, or another doubt; inactive = no such curve, though single readings can be large; an effect the other way counts as inactive or inconclusive. Potency is the fitted concentration of half-maximal effect.

SMILES	ALOX12 inh	Sfp PPTase inh	GRP78 ERSR act	VDR inhibitor	G9a inh
Cc1cc(C)c(C)c(S(=O)(=O)N2CCC(C(=O)N3CCN(c4ccc(F)cc4)CC3)CC2)c1C	3%	.	-5%	8%	.
O=[N+]([O-])c1cc(Br)c(O)c(/C=N/Nc2nnnn2-c2cccc3ccccc23)c1	11µM*	3%	-5%	?	7%[12.7 µM]
Cc1ccc(C)c(NC(=O)CCN2CCC(C)CC2)c1	0%	19%	-6%	4%	16%
COC(=O)CN1C(=S)N(c2ccc(F)cc2)C(=O)C1CC(=O)Nc1ccc(F)cc1 (configuration not stated)	?	4%	-1%	2%	-45%[59 µM]
CCOc1ccc(NC(=O)c2cccnc2C(=O)O)cc1	-3%	56µM*	3%	16%	?
O=C(O)C12CC3CC(C(=O)O)(C1)CC(C(=O)O)(C3)C2	-22%	.	.	.	.
O=c1ccc2c(-c3ccccc3)c3ccc(O)cc3oc-2c1	?	32µM*	2%	?	74%
CCOC(=O)[C@]12CCC=C1N(Cc1ccc3c(c1)OCO3)C(=O)[C@H](CC(=O)NCCc1ccccc1OC)C2	40µM*	.	.	.	.
O=C(O)c1ccc(N/N=C/c2ccc3nccnc3c2)cc1	-26%	-2%	-14%	-10%	50µM*
CCc1cccc(CC)c1NC(=O)CCn1cnc2c1c(=O)n(C)c(=O)n2C	-26%	.	.	.	.
CCOc1ccc(C(=O)CCNC(Cc2cnc[nH]2)C(=O)O)cc1 (configuration not stated)	20%	?	2%	6%	?
CCOc1cc(CNc2ccc(N3CCCC3)cc2)cc(Cl)c1OC	?	?	1%	?	10µM*
CCOC(=O)c1c(NC(=O)CSc2ncn[nH]2)sc(C(=O)NC)c1C	-20%	4%	1%	7%	.
Cc1ccc(C(=O)N2CCc3ccccc32)o1	12%	-1%	-7%	4%	-4%[59 µM]
CC(C)CCNC(=O)CC1Nc2c3ccccc3nc(=S)n2C1=O (configuration not stated)	0%	-16%	-5%	-11%	56µM*
Cc1nnc(SCC2=C(C(=O)O)N3C(=O)C(NC(=O)Cn4ncc(Cl)c4C)C3SC2)s1 (configuration not stated)	-1%	28µM*	-3%	1%	28µM*
Cc1sc2nc(CN3CCN(c4ccc(O)cc4)CC3)[nH]c(=O)c2c1C	?	35µM*	-1%	-16%	.
Cc1nn(-c2ccccc2)c(C)c1CN(C)C(=O)CNC(=O)c1ccc(C(F)(F)F)cc1	0%	.	.	.	.
CCOc1ccc(/C=C2\SC(=S)N(CC(=O)Nc3ccccn3)C2=O)cc1	-1%	4%	-4%	0%	?
CCOc1ccc(C(=O)NC(=S)Nc2ccccc2N2CCCCC2)cc1[N+](=O)[O-]	?	17%	-2%	-13%	21%[59 µM]
CCN(CC)c1ccc(NC(=O)c2ccco2)cc1	-28%	-7%	-5%	-6%	35µM*
Cc1cccc(CNC(=O)c2c(C)noc2-c2cccs2)c1	10%	.	.	.	.
Nc1nc2c(s1)CCc1ccccc1-2	?	79µM*	8%	?	10µM*
Cc1ccc2nc(NC(=S)NC(=O)c3ccco3)sc2c1	-17%	?	-3%	-22%	50µM*
COc1ccc(NC(=O)C2CC(c3cc(OC)c(OC)c(OC)c3)=NO2)cc1OC (configuration not stated)	2%	-3%	-3%	-4%	?
SMILES	ALOX12 inh	Sfp PPTase inh	GRP78 ERSR act	VDR inhibitor	G9a inh
Cc1cnc(NC(=O)C(C)(C)Oc2ccc(Cl)cc2Cl)s1	17%	.	.	.	.
O=C(NCc1ccccc1)N1CCC(O)(c2csc(CN3CCc4ccccc4C3)n2)CC1	12%	.	.	.	.
Cc1ccc2cc(CN(C(=O)c3cccc(Cl)c3)c3ccccc3)c(=O)[nH]c2c1	-10%	.	-4%	4%	-3%[59 µM]
O=C(Nc1c2ccccc2nc2ccccc12)C(Cl)(Cl)Cl	.	-12%	-1%	7%	45µM*
Cn1cnnc1SCC(=O)c1ccc(O)c(O)c1	1%	?	-2%	-6%	7.1µM*
CC(C)C(C)(C#N)NC(=O)COc1ccc2ccc(=O)oc2c1 (configuration not stated)	-11%	.	.	.	.
O=C1NN(c2ccccc2)C(=O)/C1=C/c1cccs1	-26%	9%	.	.	-11%[59 µM]
Cc1noc(C)c1CSc1nnc(-c2ccncc2)n1-c1ccc(Cl)c(Cl)c1	-6%	3%	-3%	12%	53%[59 µM]
CCOc1ccc2c(c1)[N+](C)(C)C(C)(C)C=C2C	?	13%	-4%	2%	?
CCOc1ccc2c(c1)-c1c(ssc1=S)C(C)(C)N2	.	-28%	0%	8%	10µM*
CCOc1ccccc1NC(=O)N1CCC(Oc2ccccc2-c2nc(C)no2)C1 (configuration not stated)	11%	.	.	.	.
O=C(Nc1nc(-c2ccccc2)cs1)C1CC(=O)N(c2ccccc2F)C1 (configuration not stated)	-4%	.	.	.	.
O=C(O)C1C2C=CC(C3CC23)C1C(=O)N1CCc2ccccc21 (configuration not stated)	-25%	?	-1%	-7%	79µM*
O=c1c(-c2ccccc2)c(C(F)(F)F)oc2cc(O)ccc12	4%	.	.	.	.
O=C(NC(=S)Nc1cccc(O)c1)C12CC3CC(CC(C3)C1)C2	22µM*	.	6%	.	.
O=C(Oc1ccc(Br)cc1C(=S)N1CCOCC1)c1ccc(F)cc1	.	32µM*	-3%	79µM*	.
CCc1ccc(CNC(=O)C2CCCN(c3nnc(C)c4c(C)n(-c5ccc(OC)cc5)nc34)C2)cc1 (configuration not stated)	-16%	.	-6%	12%	10µM*
S=c1nc[nH]c2c1cnn2-c1ccccc1	8%	18µM*	-1%	-6%	.
COc1ccc(-c2nc(C)c(C(C)=O)n2O)cc1[N+](=O)[O-]	-7%	-4%	-8%	-14%	56µM*
Clc1ccc(OCCCn2cncn2)cc1Cl	-1%	?	2%	-8%	10µM*
CCc1ccc(CNCCNCC(C)O)cc1 (configuration not stated)	18%	23%	-2%	-16%	?
COc1cc(/C=C/c2cccc[n+]2C)ccc1OCC(=O)Nc1cccc(Cl)c1	?	-17%	1%	20%	50µM*
Cc1ccc(C)c2[nH]c(=O)c(CN(CCN3CCOCC3)Cc3nnnn3CC3CCCO3)cc12 (configuration not stated)	-4%	?	-3%	-3%	?
CCOc1ccc(CNc2ccc3c(c2)nc(C)n3C)cc1	-2%	6%	10%	10%	1.6µM*
